# In PubChem BioAssay AID1645853 (Buhrlage Lab, Dana-Farber Cancer Institute and Novartis …, 2021):
# Hit rate of the full screen: of about 47,000 compounds, about 2,000 (4.3%) were called active. The entries come from a sample that favours actives as a whole. Unmarked numbers belong to inactive results. Cut-off read from the data, not from the text of the source: active = inhibition above about 30%; inactive = the rest.
# Biological target: Ubiquitin carboxyl-terminal hydrolase 8 (Homo sapiens) (UniProt P40818)
# Experiment: blocks human USP8 ubiquitin-rhodamine cleavage (AID 1645853)
# Conditions: purified USP8, Ub-rhodamine cleavage fluorescence, 30 min; at 20 µM; stronger effect = higher value
# Sequence of Ubiquitin carboxyl-terminal hydrolase 8 (Homo sapiens) (P40818 whole entry, looked up): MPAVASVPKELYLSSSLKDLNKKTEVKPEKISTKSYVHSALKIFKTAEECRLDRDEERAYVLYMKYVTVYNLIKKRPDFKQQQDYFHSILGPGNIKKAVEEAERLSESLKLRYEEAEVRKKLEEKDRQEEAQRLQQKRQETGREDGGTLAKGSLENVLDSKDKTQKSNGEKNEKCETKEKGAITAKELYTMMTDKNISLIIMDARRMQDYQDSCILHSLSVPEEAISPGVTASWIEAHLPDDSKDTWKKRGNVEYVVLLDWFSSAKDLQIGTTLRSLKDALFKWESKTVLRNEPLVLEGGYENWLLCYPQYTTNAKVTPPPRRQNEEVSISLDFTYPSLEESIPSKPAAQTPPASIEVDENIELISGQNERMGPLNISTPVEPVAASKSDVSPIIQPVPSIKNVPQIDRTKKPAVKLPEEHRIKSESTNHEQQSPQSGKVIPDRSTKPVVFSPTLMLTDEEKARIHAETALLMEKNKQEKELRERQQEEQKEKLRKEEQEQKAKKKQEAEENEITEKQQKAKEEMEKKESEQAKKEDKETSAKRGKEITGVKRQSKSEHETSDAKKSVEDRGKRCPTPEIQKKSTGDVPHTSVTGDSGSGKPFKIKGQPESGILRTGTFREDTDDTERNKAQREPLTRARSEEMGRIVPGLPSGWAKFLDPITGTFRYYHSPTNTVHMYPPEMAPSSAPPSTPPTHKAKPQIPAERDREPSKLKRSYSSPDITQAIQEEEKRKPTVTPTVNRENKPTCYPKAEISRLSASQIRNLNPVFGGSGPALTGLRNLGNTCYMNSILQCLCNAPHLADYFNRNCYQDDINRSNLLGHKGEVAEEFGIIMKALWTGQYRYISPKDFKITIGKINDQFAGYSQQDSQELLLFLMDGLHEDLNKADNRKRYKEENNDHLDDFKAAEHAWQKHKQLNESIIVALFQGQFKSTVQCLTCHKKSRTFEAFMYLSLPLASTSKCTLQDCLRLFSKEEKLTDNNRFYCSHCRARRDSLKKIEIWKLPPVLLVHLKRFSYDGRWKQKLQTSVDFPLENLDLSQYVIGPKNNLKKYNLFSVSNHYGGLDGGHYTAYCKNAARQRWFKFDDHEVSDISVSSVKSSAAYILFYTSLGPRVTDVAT
row,SMILES,inhibition
1,CC(C)Cc1cc(-c2nn3c(-c4ccccc4Cl)nnc3s2)n[nH]1,-0.275%
2,Cc1nn(-c2ccccc2)c2c1C(C(=O)c1ccc(Cl)s1)CC(=O)N2 (centres undefined),10.5%
3,COc1cccc(-c2cc3c(=O)n(Cc4nc(-c5ccccc5C)no4)ccn3n2)c1,0.201%
4,Cc1cc(NC(C)C)n2ncc(-c3ccc(Cl)cc3)c2n1,-13.7%
5,Cc1ccc(-c2nnc(CCC(=O)O)o2)cc1,3.95%
6,Cc1ccc(-c2nn(-c3ccccc3)cc2CNCc2cccnc2)cc1,-268%
7,NC(=O)c1ccc(CN2CCC3(CC2)CC3c2nc(-c3cccc(Cl)c3)no2)cc1 (centres undefined),-39.4%
8,O=C(NCCC(=O)N1CCC2(CC1)NCCc1[nH]cnc12)c1ccc(-c2ccccc2)cc1,34.7% (active)
9,COc1ccc(NC(=O)CSc2ncccc2C(=O)N2CCC(Cc3ccccc3)CC2)cc1OC,-0.608%
10,O=C(c1ccc(Cl)cc1)N1CCSc2cc(Cl)ccc21,12%
11,O=C1NC(c2ccccc2)=N/C1=C/c1ccc(F)cc1,-0.962%
12,Cn1c2c(c(=O)n(C)c1=O)C(c1cccc(Cl)c1Cl)CC(=O)N2 (centres undefined),-0.255%
13,CCN1CCN(c2nc(F)c3c(c2F)S(=O)(=O)CCN3CC2CCCO2)CC1 (centres undefined),25.6%
14,O=C(NCc1ccc2c(c1)OCO2)C1=CCN(Cc2ccccc2)CC1,-26.8%
15,Cc1cccc(NC(=O)N2CCCC3(CCCN3C)C2)c1 (centres undefined),-319%
16,Cc1ccc(CC(=O)Nc2nnc(C3CC(=O)N(c4ccc(C)c(C)c4)C3)s2)cc1 (centres undefined),35.8% (active)
17,O=C(c1ccccc1)c1ccc(NC2CCCc3ccccc32)c([N+](=O)[O-])c1 (centres undefined),-7.98%
18,CN(C)[C@@H]1CN(S(=O)(=O)N2CCOCC2)C[C@H]1O,11.8%
19,O=S(=O)(Cc1nnc(-c2cc(Cl)cc(Cl)c2)o1)c1ccc(Cl)cc1,45.6% (active)
20,COc1ccc(-c2nc(-c3cccs3)no2)cc1OC,-15.4%
21,O=C(COC(=O)CCc1nc2ccccc2c(=O)[nH]1)Nc1ccc(N2CCOCC2)cc1,2.83%
22,CCOc1ccccc1C(=O)NCC(c1ccco1)N1CCCC1 (centres undefined),23.5%
23,O=c1[nH]c(-c2ccccn2)nc2c1CCN(Cc1cnn(-c3ccc(F)cc3)c1)C2,-247%

row,SMILES,inhibition
1,O=C(COc1cccc2ccc(N3CCC(Cc4ccccc4)CC3)nc12)Nc1cccc(F)c1,84.1% (active)
2,COc1ccc(NC(=O)c2ccnc(Nc3ccc(OC)cc3)c2)cc1,25.4%
3,Cc1ccc(-n2c3c(c(=O)[nH]c2=O)CN(Cc2ccco2)CN3)cc1,-10.7%
4,Cn1c(=O)c(N2CCC(C(=O)NCc3ccc(F)cc3)CC2)nc2cccnc21,7.77%
5,c1cnc(Nc2cnc(C3CCCN(Cc4cnc[nH]4)C3)cn2)cn1 (centres undefined),-10.5%
6,Cc1ccc(Cc2nnc(C(=O)NC(C)c3ccccc3)o2)cc1 (centres undefined),0.117%
7,COc1cc(CN2CCCC(c3ncc(Cl)cc3S(C)(=O)=O)C2)cc(OC)c1 (centres undefined),-1.79%
8,c1cc(CNCc2ccc3c(c2)OCO3)ccn1,11%
9,Cn1cc(-c2nc(CN3CCCC3Cn3cccn3)cs2)cn1 (centres undefined),-48.6%
10,CN1C[C@H]2C[C@H](C(=O)Nc3ccc4c(c3)OCO4)[C@@H](C1)O2,6.94%
11,O=C(CC1C(=O)OCCN1Cc1ccccc1)Nc1cccc(F)c1 (centres undefined),-10.4%
12,O=C(NCCc1ccccc1)N1CCC(n2c(=O)[nH]c3cncnc32)C1 (centres undefined),5.93%
13,Cc1ccc2cc(CNc3ccccc3)c(=O)n(CC(=O)Nc3ccccc3C)c2c1,92.8% (active)
14,COc1cccc(NC(=O)Cn2c(-c3ccccc3)nc(C)cc2=O)c1,2.3%
15,O=S(=O)(Nc1cccc(O)c1)c1ccc2oc3ccc(S(=O)(=O)Nc4cccc(O)c4)cc3c2c1,9.24%
16,CCS(=O)(=O)N1CC(=O)N(c2cccc(OC)c2)C(C)(C(=O)NCc2ccccc2)C1 (centres undefined),-0.355%
17,COc1ccc(NC(=O)c2cc(S(=O)(=O)N3CCCCCC3)cn2C)cc1,0.0121%
18,O=C(CSc1ccc2nnc(-c3ccccc3)n2n1)N1CCCc2ccccc21,29.4%
19,Cc1ccc(Cn2nccc2NC(=O)c2cc(-c3ccccc3)on2)cc1,14.1%
20,O=C1NCCCCC1NS(=O)(=O)c1ccc2c(c1)OCCCO2 (centres undefined),-2.35%
21,Cc1cc(C)cc(NC(=O)c2cnc3sc4c(n3c2=O)CCCC4)c1,3.8%
22,Clc1cc2nc(N3CCN(c4ccccn4)CC3)c3nncn3c2cc1Cl,75.6% (active)
23,COc1cccc(CNC(=O)c2ccc(-c3cncnc3)nc2)c1,-15.9%

row,SMILES,inhibition
1,COc1cccc(-n2c(=O)[nH]c3c(C(N)=O)nc(-c4ccccn4)nc32)c1,-282%
2,Cn1cc2nc(SCC(=O)NCc3ccc(Cl)cc3)n(CC3CC3)c(=O)c2n1,38.7% (active)
3,Cc1nonc1C(=O)NCC(=O)N1Cc2ccccc2OC2(CCOCC2)C1,20.5%
4,CC1=C(C(=O)Nc2ccc(C)cc2C)C(c2cccs2)n2c(nc3ccccc32)N1 (centres undefined),31.4% (active)
5,COc1ccc(-c2noc(CN(C3CCCCC3)S(=O)(=O)c3ccc(OC)cc3)n2)cc1,14%
6,CC(C)Nc1ncnc2c1c(C(=O)N1CCCC1)c1ccccn12,55.5% (active)
7,Cn1cc(-c2nc(C(=O)Nc3ccc(F)cc3)cs2)c2cccnc21,30.4% (active)
8,O=C(CSc1nnc(-c2ccncc2)o1)Nc1cccc(Cl)c1,4.92%
9,O=C(Nc1cccc2ccccc12)N1CCN(Cc2ccc3c(c2)OCO3)CC1,61.7% (active)
10,CS(=O)(=O)c1ccc(CN2CCC3(C/C=C/Cc4ccccc4OCC(=O)NC3)CC2)cc1,-3.81%
11,Cc1nc2cc(-c3noc(-c4sc(C)nc4C)n3)ccc2o1,7.81%
12,Cc1cc(C(F)(F)F)nn1CC(=O)O,-0.231%
13,CCc1ccc(S(=O)(=O)NCC(O)COc2ccc(OC)cc2)cc1 (centres undefined),-1.1%
14,Cc1ccc(Cn2cc(-c3noc(-c4ccc[nH]4)n3)nn2)cc1,35.7% (active)
15,O=S(=O)(c1ccccc1)N1CCCCCC1C1CCN(Cc2nc(C3CC3)no2)CC1 (centres undefined),-3.93%
16,COc1nc2c(c(-c3ccc[nH]3)c1C#N)Cc1ccccc1-2,-97.1%
17,Cc1ccc(CCNCc2c(C(=O)O)n(C)c3ccccc23)cc1,-1.77%
18,COc1cc(NC(=O)CSc2nc3ccncc3[nH]2)cc(OC)c1,1.79%
19,Cc1cc(C)n(CCC(=O)NCC2CCOCC2)n1,-2.76%
20,O=C(Cc1cccc(F)c1)NC1(c2nc(C3CC3)no2)CCCCC1,5.33%
21,CCCNc1cc(N2CCCC(CCC(=O)N3CCC(C)CC3)C2)ncn1 (centres undefined),-110%
22,Cn1c(=O)c2c(ncn2Cc2nnc(-c3ccccc3)o2)n(C)c1=O,64.8% (active)
23,O=C(CCc1nnc2n(Cc3ccccc3)c(=O)c3ccccc3n12)N1CCN(C(=O)c2ccco2)CC1,2.75%

row,SMILES,inhibition
1,CCOC(=O)C1=C(CN2CCN(c3ccccc3OC)CC2)NC(=O)NC1c1cccc(OC)c1OC (centres undefined),-6.79%
2,CN(c1ccccc1)c1nc(=O)n(CC(=O)Nc2ccc3c(c2)OCCO3)c2ccccc12,-40.3%
3,CC1(C(=O)NC2CCCC2)Cn2c(cc3ccccc32)C(=O)N1c1ccc(F)cc1 (centres undefined),50.7% (active)
4,O=S1(=O)c2ccccc2O[C@H]2CCN(c3ncccn3)CC[C@@H]2N1Cc1cccnc1,-15.4%
5,O=C(CSc1ncn[nH]1)NCc1ccc2c(c1)OCO2,19.2%
6,O=C(Nc1cc(Cl)ccc1F)c1cnc(-c2ccccc2)nc1-c1ccncc1,-14%
7,Cc1nc(-c2ccc(C(=O)NCc3ccc4c(c3)OCO4)cc2)cs1,7.04%
8,Cc1cccc(N2CCN(S(=O)(=O)c3c[nH]c(-c4nnc(C)o4)c3)CC2C)c1 (centres undefined),12.2%
9,Cc1cc(=O)n(CC(=O)Nc2ccc3c(c2)OCO3)c2c1c(-c1ccccc1)nn2-c1ccccc1,67.9% (active)
10,O=C(CSc1nnc(-c2cccnc2)o1)N1CCN(c2ccc(F)cc2)CC1,19%
11,Cc1nnc2ccc(-c3ccc(NC(=O)c4ccc(Br)o4)cc3)nn12,65.6% (active)
12,COCCn1cnc2c(-c3ccccc3)cn(CC(=O)NCc3ccccc3)c2c1=O,0.16%
13,COCCN1C(=O)Cc2c(C)nc(C3(C)CCCN(c4ccnc(C)n4)C3)nc21 (centres undefined),30.4% (active)
14,Cc1ccc(-c2noc(-c3cccc(OCC(=O)N(C)C)c3)n2)cc1,-30%
15,Cc1cc(C)cc(NC(=O)Cn2cnc(-c3nc(C)cs3)c2)c1,-4.24%
16,N#Cc1ccc(NC(=O)COC(=O)c2ccc3ccccc3n2)cc1,-17.7%
17,COc1ccc(CC(=O)Nc2cnc(-c3ccccc3)nc2)cc1,-7.3%
18,COc1ccc(-c2csc(N)n2)c(O)c1,3.16%
19,CC(C)=CCC(O)C1=CC(=O)c2c(O)ccc(O)c2C1=O (centres undefined),-234%
20,CNC(=O)C1(C)CN(C(=O)c2ccc3[nH]c(C)c(C)c3c2)CCO1 (centres undefined),-61.8%
